Source: PubChem BioAssay AID493240 (Broad Institute, 2011)
In all, about 1,300 compounds went through this assay and about 270 (21%) were called active. How the calls were made is not given here. A selection follows. Potency and affinity values are given separately.

Experiment: cytotoxicity in parental SK-MEL-5 melanoma cells – cell-based, CellTiter-Glo, cherry-picked, set 3, orthogonal assay for MITF inhibitor project, dose response (AID 493240)
Conditions: SK-MEL-5 viability, ATP luminescence (CellTiter-Glo), 24 h; series mostly up to 35 µM; activity change, negative = viability loss: at the top concentration

Structure (SMILES) | activity change, negative = viability loss
COc1ccc(COC(=O)c2cc([N+](=O)[O-])ccc2N2CCOCC2)cc1F | 6.58% (inactive)
CN(C)c1ccc(/C=C/c2cccc[n+]2[O-])cc1 | -16.4% (inactive)
Cc1ccc(NC(=O)Cc2noc3ccccc23)cc1 | -4.59% (inactive)
CC(=NNc1nc2ccccc2o1)c1cc2ccccc2cn1 | -10.6% (inactive)
COC(=O)c1ccc(COc2ccc3c(c2)CCC3)o1 | -0.066% (inactive)
Fc1ccc(-c2nnc(-c3ccc(F)cc3)o2)cc1 | -15.4% (inactive)
COc1cccc(-c2nnc3sc(-c4cccs4)nn23)c1 | 3.21% (inactive)
Nc1ncnc(Sc2ncccn2)c1[N+](=O)[O-] | -18% (inactive)
O=C(CSc1ccccn1)c1ccc2c(c1)OCO2 | 5.91% (inactive)
O=C(CCl)N1CCN(S(=O)(=O)c2ccc3c(c2)CCC3)CC1 | -30.6% (inactive)
O=C(Nc1nc(-c2ccccn2)cs1)c1ccc([N+](=O)[O-])o1 | -8.07% (inactive)
N#C/C(=C(/O)CCl)c1nc2ccccc2[nH]1 | -8.54% (inactive)
C/C(=C\c1ccccc1)C(=O)Nc1ccc(Cl)cn1 | 2.07% (inactive)
COc1cc(SC)ccc1C(=O)NCCOc1ccccc1Cl | -10.2% (inactive)
COCCNC(=O)c1cc2sc3ccccc3c2s1 | -2.65% (inactive)
CCn1c(=O)c(C(=O)NCc2ccccc2Cl)c(O)c2ccccc21 | -7.51% (inactive)
O=c1nc(N/N=C/c2ccccn2)cn[nH]1 | -12.3% (inactive)
Cc1ccc(NC(=O)Nc2ccccc2)nc1 | -8.06% (inactive)
O=C(CCl)N(c1ccccc1)c1c[nH]c2ccccc12 | -12.6% (inactive)
FC(F)(F)c1cc(CCN2CCNC[C@@H]2Cc2ccccc2)cc(C(F)(F)F)c1 | -36.9% (inactive)
CCSc1ccccc1C(=O)n1nnc2ccccc21 | -14.9% (inactive)
Cc1cc(C(=O)COc2cccnc2[N+](=O)[O-])c(C)n1-c1ccccc1 | -5.32% (inactive)
Cc1cc(C)c2ccc(N)nc2c1O | -18.6% (inactive)
Cc1cc(C(F)(F)F)c2c(N)c(C(=O)Nc3cc(C)on3)sc2n1 | -11.3% (inactive)

Structure (SMILES) | activity change, negative = viability loss
O=C(Cn1cnc2c(oc3ccccc32)c1=O)c1ccccc1 | -8.3% (inactive)
Cc1nc(C)c(C(=O)N/N=C/c2cc(Br)ccc2O)s1 | -19.8% (inactive)
CCCCNc1nc(=S)n(-c2ccccc2)c(C)c1C(C)=O | -8.68% (inactive)
COCCn1c(C)cc(C(=O)COC(=O)c2ccccc2Br)c1C | 1.32% (inactive)
CCC(=O)NCCc1nc2cc(NC(=O)c3cccc([N+](=O)[O-])c3)ccc2n1C | 0.147% (inactive)
Cc1ccc(/C=N/Nc2ccc(C(=O)O)cc2)s1 | -11.2% (inactive)
CC(C)(C)c1ccc(/C=N/Nc2ccc(C(=O)O)cc2)cc1 | -0.109% (inactive)
COc1cccc(CNc2nc3ccccc3n2C)c1O | -11.7% (inactive)
CC(=O)N(c1nnc(-c2cccc(C)c2)s1)C1CCCC1 | -0.421% (inactive)
CCOC(=O)c1ccc2nc(C)c(CCC(C)=O)c(Cl)c2c1 | -10.8% (inactive)
O=S(=O)(c1ccc(Cl)cc1)N1CCN(Cc2ccc(O)c3ncccc23)CC1 | -16.5% (inactive)
CCCOCc1ccc(O)c2ncccc12 | -39.2% (inactive)
O=C(CSC(=S)N1CCCCC1)c1c(F)cccc1F | -8.79% (inactive)
c1ccc(Cc2cc(-c3ccccc3)on2)cc1 | 0.069% (inactive)
COc1cc2c(c(OC)c1OC)-c1ccc(OC)c(=O)cc1C(NC(C)=O)CC2 (centres undefined) | -10.5% (inactive)
CCN1c2ccccc2NC2C1C(C(C)=O)C(=O)N2c1ccc(Cl)cc1 (centres undefined) | -27.8% (inactive)
COc1cnc(-c2ccccn2)nc1NC(C)C | -48.6% (inactive)
N#CCSc1nc2ccccc2c2nc3ccccc3n12 | -26.7% (inactive)
Cc1ccc(SCc2cn3cc(Cl)ccc3n2)cc1 | -2.16% (inactive)
CN1CCN(C2=C(NS(=O)(=O)c3cccs3)C(=O)c3ccccc3C2=O)CC1 | -45.7% (inactive)
CC(=O)Nc1ccc(S(=O)(=O)N2CCn3cccc3C2C)cc1 (centres undefined) | -15.5% (inactive)
Cc1cc(C(=O)Nc2ccc([N+](=O)[O-])cn2)cs1 | 1.28% (inactive)
CCOC(=O)c1cc2sccc2n1CC(=O)N1c2ccccc2CC1C (centres undefined) | -48.5% (inactive)
O=C(Nc1ccc2c(c1)OCCO2)c1cccc(Cl)c1Cl | 6.72% (inactive)

Structure (SMILES) | activity change, negative = viability loss
O=C(c1nnsc1S(=O)(=O)c1ccc(Cl)cc1)N1CCOCC1 | -10.9% (inactive)
CC(C)(CO)NC(=O)c1ccc2nc(Cc3cccc(Cl)c3)oc2c1 | 8.31% (inactive)
COc1ccc2cc3cc(C(=O)NCCc4ccc(OC)c(OC)c4)oc3nc2c1 | -23.3% (inactive)
Cc1ccccc1C(=O)O/N=C(\N)c1ccc([N+](=O)[O-])cc1 | -4.23% (inactive)
Nc1ccc(-c2ncc(-c3ccccc3)o2)cc1 | -2.92% (inactive)
CCOC(=O)CSC1=NC(=O)/C(=C\c2ccc(OC(C)=O)cc2)S1 | -10.5% (inactive)
CCOC(=O)CSC1=NC(=O)/C(=C\c2ccc(Cl)cc2)S1 | -52.8% (inactive)
CC(Oc1ccccc1)C(=O)Nc1nc(-c2ccccn2)cs1 (centres undefined) | -18.7% (inactive)
CC(C)(C)C1CCC(OC(=O)CN2CCCCC2)CC1 (centres undefined) | -11.8% (inactive)
CC(O)CNC(=O)C1CCN(Cc2ccc(OCc3ccccc3)cc2)CC1 (centres undefined) | -5.93% (inactive)
Cc1cc(C(=O)CN2C(=O)c3ccccc3S2(=O)=O)c(C)n1-c1ccccc1 | -9.62% (inactive)
O=C(N/N=C\c1cc(Br)ccc1O)c1ccc(S(=O)(=O)N2CCCCC2)cc1 | -30.4% (inactive)
COC(=O)[C@@H](C)NC(=O)c1ccc2oc(CCc3ccccc3)nc2c1 | 2.14% (inactive)
O=C(Nc1nc2ccccc2s1)c1ccccc1[N+](=O)[O-] | -11.7% (inactive)
Cc1nc2nc(C)c(NS(=O)(=O)c3ccc4c(c3)CCCC4)c(=O)n2[nH]1 | 3.77% (inactive)
COc1ccc(/C=C2\SC(=O)N(CCCC(=O)Nc3cc(Cl)ccc3C(=O)O)C2=O)cc1 | -7.19% (inactive)
CC(C)c1ccc(CNc2ncccn2)cc1 | 4.61% (inactive)
COC(=O)c1ccc(/C=C(\C#N)C(=O)NC(C)c2ccccc2)cc1 (centres undefined) | -23.5% (inactive)
Clc1ccc(-c2nc(-c3ccncc3)no2)c(Cl)c1 | 6.89% (inactive)
Cc1ccc(C2CC(C(F)(F)F)n3nc(C(=O)NCc4c(C)nn(C)c4C)c(Cl)c3N2)cc1 (centres undefined) | -39.3% (inactive)
Cc1nn(-c2ccccc2Cl)c(Cl)c1/C=N/Nc1cccc(C(=O)O)c1 | -8.47% (inactive)
O=C(Nc1ccc(OC(F)(F)F)cc1)c1[nH]ncc1[N+](=O)[O-] | 6.68% (inactive)
C=CCNC(=O)Cn1nnc(-c2ccc(-c3ccc(OC)cc3)cc2)n1 | -0.141% (inactive)
C=CCOc1ccc(/C=C2\SC(=S)N(CCC(=O)O)C2=O)cc1 | 13.3% (inactive)

Structure (SMILES) | activity change, negative = viability loss
CCc1nc2oc3ccccc3c(=O)c2cc1C(=O)OC | -4.67% (inactive)
COc1ccc(S(=O)(=O)N2CCCCC2)cc1NC(=O)c1ccc([N+](=O)[O-])o1 | -35.1% (inactive)
CCCCOC(=O)c1[nH]c(C)c(C(=O)OC)c1C | -15.2% (inactive)
Oc1ccc(CNc2ccccc2F)c2cccnc12 | -40.5% (inactive)
O=C(Cn1ncc(Cl)c(Cl)c1=O)c1ccc(Cl)cc1 | -28.3% (inactive)
Nc1nnnn1/N=C/C(Br)=C/c1ccccc1 | -14.9% (inactive)
Cc1ccsc1C(=O)OCC(=O)Nc1sccc1C(N)=O | -4.08% (inactive)
CN(C)c1nc(C=C(C#N)C#N)c(Cl)n1-c1ccc(F)cc1 | -72.3% (inactive)
COc1ccc(/C=N/Nc2ccccn2)cc1OC | 3.77% (inactive)
COc1ccc(-c2cc(-c3ccccc3O)[nH]n2)cc1OC | 5.33% (inactive)
CCCCNC(=O)Nc1ccc(C2SCCS2)cc1 | -12.7% (inactive)
CN(C)Cc1c(O)ccc2c1O/C(=C\C=C\c1ccccc1)C2=O | 6.11% (inactive)
Cc1nc2ccccn2c1C(=O)/C=C/c1cccc([N+](=O)[O-])c1 | 13.3% (inactive)
O=C(/C=C/c1cccc([N+](=O)[O-])c1)n1cnc2ccccc21 | 23.4% (inactive)
CCCOC(=O)c1ccc(NC(=O)C2CCCO2)cc1 (centres undefined) | 11.9% (inactive)
O=C(Nc1nnc(Cc2ccccc2)s1)c1ccccc1 | 10% (inactive)
CCOc1ccc(NC(=O)Nc2cccc(C(=O)O)c2)cc1 | -24.5% (inactive)
Cc1ccc(O)c(NC(=O)c2ccc3c(c2)C(=O)N(CC(C)C)C3=O)c1 | -15.1% (inactive)
CCN(CC)C(=O)CCCOc1ccc(Cl)cc1Cl | -3.19% (inactive)
O=C(O)c1cccc(N/N=C/c2cccs2)c1 | -4.73% (inactive)
N#Cc1cc2c(nc1SC1CC(=O)N(c3ccccc3)C1=O)CCC2 (centres undefined) | -10.3% (inactive)
CCOC(=O)c1nnn(-c2ccc([N+](=O)[O-])cc2[N+](=O)[O-])c1C | -37.1% (inactive)
Cc1ccc2nc3cc([N+](=O)[O-])cc([N+](=O)[O-])c3cc2c1 | -29.9% (inactive)
COc1ccc(Nc2oc(-c3ccc(OC)cc3)nc2C#N)cc1 | 8.58% (inactive)

Structure (SMILES) | activity change, negative = viability loss
Cc1cccc(-c2nc(C#N)c(NCc3ccco3)o2)c1 | 11.6% (inactive)
COC(=O)c1c(C)[nH]c(/C=N/Nc2ccccc2)c1C | -6.74% (inactive)
OCCNc1c2ccccc2nc2c(F)c(F)c(F)c(F)c12 | -36.1% (inactive)
FC(F)(F)Oc1ccc(-c2cn3cccnc3n2)cc1 | -0.472% (inactive)
COc1ccc(NC(=O)Nc2ccc(F)c(F)c2)c(OC)c1 | 4.2% (inactive)
Cc1ccc(-c2c[n+](Cc3cccc(Cl)c3)c3n2CCC3)cc1 | -18.5% (inactive)
Cc1ccc(-c2c[n+](Cc3ccc(Cl)cc3)c3n2CCC3)cc1 | -25.2% (inactive)
CC1CC(C)C[N+](=C2C=C(N3CCCC3)CC(C)(C)C2)C1 (centres undefined) | -40.1% (inactive)
COc1ccc(-c2noc(-c3cccs3)n2)cc1OC | 4.3% (inactive)
O=C(Nc1cccnc1Cl)c1cc(-c2ccco2)on1 | -0.292% (inactive)
CCN(CC)S(=O)(=O)c1ccc(N2CCCC2)c(NC(=O)c2ccc([N+](=O)[O-])o2)c1 | -23.8% (inactive)
CSc1nc(N)n2nc(-c3ccccc3)cc2n1 | -39.1% (inactive)
COc1ccc(C(NC(C)=O)c2ccc3cccnc3c2O)c(OC)c1 (centres undefined) | -15.9% (inactive)
COc1ccc(-c2csc(N(C)C(=O)c3ccco3)n2)cc1 | -3.54% (inactive)
CC(=O)c1sc(N/N=C\c2ccc(N(C)C)cc2)nc1C | 6.94% (inactive)
Cc1csc(N/N=C/c2ccc([N+](=O)[O-])cc2)n1 | -1.39% (inactive)
C(=N\Nc1cc(N2CCCCC2)ncn1)/c1ccco1 | 7.34% (inactive)
CCOc1ccc(C(=O)N2CCc3ccccc32)cc1 | 13.3% (inactive)
CC(=O)Oc1ccc(C)cc1-n1nc2ccccc2n1 | -20.8% (inactive)
CC(=O)Cn1ncc(Br)c(Br)c1=O | -30.7% (inactive)
O=C(CCCN1C(=O)S/C(=C\c2ccccc2)C1=O)NNC(=O)c1ccccc1O | -13.1% (inactive)
O=C(CCCCl)NC(=S)Nc1ccc(N2CCOCC2)cc1 | -8.43% (inactive)
N/C(=N\OC(=O)Cc1cccs1)c1ccccc1 | 0.942% (inactive)
